Screens from PubChem.
Rows were chosen to be rich in hits. Some 1.4% of all compounds tested hit in one or more screens of this group.
Bcl-xL primary – inhibitors of human Bcl-xL. Q07817. GST-Bcl-xL / FITC-Bim BH3 peptide fluorescence polarization. inhibition, % at 10.9 µM. 0.7% of 320,000 active. AID 2129;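 active = inhibition above the mean of all tested compounds plus 3 SD, cutoff set per campaign, cut at about 30% in these data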;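 also: 0% = DMSO wells and 100% = unlabeled Bim-BH3 peptide competitor; inhibitors lower millipolarization by displacing the labeled peptide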
MCL1 BIM primary – disrupts human MCL1 binding to BIM-BH3 peptide; Q07820; 0.68% of 320,000 active; inhibition, % at 10.9 µM; GST-MCL1 / FITC-Bim-BH3 fluorescence polarization;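 active = inhibition above the mean inhibition of all tested compounds plus 3 SD, set per campaign, cut at about 40% in these data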;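 also: 0% = DMSO wells and 100% = unlabeled Bim-BH3 peptide control; higher means more loss of mP so more displacement of Bim peptide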
MEX-5 binding – C. elegans MEX-5 TCR-2 RNA binding activity; MEX-5/FITC-TCR2 RNA binding, fluorescence polarization; hits give low values; AID 1832; 0.38% of 300,000 active; activity score (negative = inhibition of binding), % at 10 µM;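 active = inhibition past about -25% in most replicates, and total fluorescence under double the plate's negative control median, limit read from the data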;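 also: 0% = DMSO and -100% = 5 µM competing unlabeled TCR2 RNA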
GLD-1 RNA inh – GLD-1-TGE RNA interaction inhibition (C. elegans); inhibition, % at 5.96 µM; Q17339; 0.44% of 320,000 active; purified GLD-1 + fluorescein TGE RNA, fluorescence polarization;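 active = percent inhibition above a per-plate cutoff, the plate mean of test compounds plus 3 SD, cut at about 30% in these data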;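 also: 0% = DMSO wells with GLD-1 and probe and 100% = wells lacking GLD-1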
E coli Lon inh – inhibitors of E. coli Lon protease; P0A9M0; purified E. coli Lon protease, fluorescence polarization; inhibition, % at 7.94 µM; 0.42% of 360,000 active; AID 602123; in the data active = inhibition above about 13%, passing the limit was not always enough;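 also: 0% = enzyme with probe and DMSO and 100% = no enzyme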
Target sequence (P0A9M0 whole entry, looked up): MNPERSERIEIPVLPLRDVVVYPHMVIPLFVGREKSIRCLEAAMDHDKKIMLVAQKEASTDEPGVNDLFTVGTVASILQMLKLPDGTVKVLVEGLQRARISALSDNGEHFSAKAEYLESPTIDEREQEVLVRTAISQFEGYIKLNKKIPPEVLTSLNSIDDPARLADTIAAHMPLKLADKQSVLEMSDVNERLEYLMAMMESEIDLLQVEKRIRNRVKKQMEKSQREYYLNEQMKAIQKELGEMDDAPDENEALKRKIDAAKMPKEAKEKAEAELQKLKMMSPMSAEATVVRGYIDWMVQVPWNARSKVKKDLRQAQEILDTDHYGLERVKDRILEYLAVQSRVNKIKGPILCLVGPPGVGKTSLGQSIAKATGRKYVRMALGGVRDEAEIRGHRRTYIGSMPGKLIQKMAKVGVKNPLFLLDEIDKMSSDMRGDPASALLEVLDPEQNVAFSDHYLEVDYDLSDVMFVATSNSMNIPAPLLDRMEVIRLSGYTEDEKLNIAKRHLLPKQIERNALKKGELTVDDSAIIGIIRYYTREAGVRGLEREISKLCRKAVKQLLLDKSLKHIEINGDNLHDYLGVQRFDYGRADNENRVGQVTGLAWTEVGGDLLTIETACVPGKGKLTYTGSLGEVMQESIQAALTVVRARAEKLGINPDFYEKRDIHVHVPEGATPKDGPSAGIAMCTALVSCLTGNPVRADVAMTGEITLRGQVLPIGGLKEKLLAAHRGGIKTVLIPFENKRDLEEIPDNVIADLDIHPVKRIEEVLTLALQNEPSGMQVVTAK
eLon confirm – confirmation of E. coli Lon protease inhibitors; shares compounds with E coli Lon inh; purified E. coli Lon, fluorescence polarization; inhibition, % at 7.94 µM; 31% of 1,400 active; AID 602230; in the data active = inhibition above about 16%;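 also: 0% = enzyme with probe and DMSO and 100% = no enzyme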
* hit, by the source's call.

What do the screens show for `NC(=O)C(NN=C(c1ccccc1)c1ccccc1)c1ccccc1` (stereo unspecified)?
E coli Lon inh: 8

How did CC(=O)NN1C(=O)/C(=C\c2ccccc2)SC1=S do in these assays?
Bcl-xL primary: 4; MCL1 BIM primary: 5; MEX-5 binding: -1; GLD-1 RNA inh: 0; E coli Lon inh: 1

How did CCC(C)(C)NC(=O)C(c1cccc(OC)c1OC)N(C(=O)CCC(=O)Nc1cc(C)on1)C(C)C (stereo unspecified) do in these assays?
Bcl-xL primary: 2; MCL1 BIM primary: 6; MEX-5 binding: 2; GLD-1 RNA inh: -2; E coli Lon inh: 21*; eLon confirm: 5

Results for Fc1ccccc1CNc1nc(NCC2CC2)nc2ccsc12 ?
E coli Lon inh: 12*; eLon confirm: -6

What do the screens show for `O=C(C1COc2ccccc2O1)N1CCN(c2ccccc2Cl)CC1` (stereo unspecified)?
Bcl-xL primary: 6; MCL1 BIM primary: 1; MEX-5 binding: 4; GLD-1 RNA inh: 6; E coli Lon inh: -1

What do the screens show for `CN(Cc1ccccc1)C(=O)c1csc(COCCO)n1`?
E coli Lon inh: 1

Results for C[C@@H]1CN([C@@H](C)CO)C(=O)CCCn2nncc2CO[C@H]1CN(C)Cc1cccc(C(F)(F)F)c1 ?
E coli Lon inh: 8

Results for O=C(COC(=O)Cc1ccc(Cl)cc1)NC1CCCC1 ?
Bcl-xL primary: 5; MCL1 BIM primary: 11; GLD-1 RNA inh: 0; E coli Lon inh: 50*; eLon confirm: -11

What do the screens show for `Cc1cc(NC(=O)COC(=O)CCS(=O)(=O)c2ccc(Cl)cc2)no1`?
Bcl-xL primary: 8; MCL1 BIM primary: 7; MEX-5 binding: 0; GLD-1 RNA inh: 9; E coli Lon inh: 11

Results for NC1=Nc2cccc3cccc1c23 ?
Bcl-xL primary: 25; MCL1 BIM primary: 27; GLD-1 RNA inh: 20; E coli Lon inh: 29*; eLon confirm: 17*

Results for O=C(CCN1C(=O)/C(=C/c2ccco2)SC1=S)Nc1ccc(O)cc1C(=O)O ?
MEX-5 binding: -6; E coli Lon inh: -13

How did O=S(=O)(Nc1cccc(S(=O)(=O)N2CCCC2)c1)c1ccc(Cl)cc1 do in these assays?
GLD-1 RNA inh: 3; E coli Lon inh: 101*; eLon confirm: -4

Results for Cn1c(CC(=O)Nc2ccccc2F)nnc1SCC(=O)NC1CCCCC1 ?
Bcl-xL primary: 2; MCL1 BIM primary: 3; MEX-5 binding: 2; GLD-1 RNA inh: -8; E coli Lon inh: -6

Results for O=C(CSc1nc2ccccc2o1)c1ccccc1 ?
Bcl-xL primary: -2; MCL1 BIM primary: -7; MEX-5 binding: 0; GLD-1 RNA inh: -2; E coli Lon inh: 53*; eLon confirm: 24*

What do the screens show for `O=C(NNC(=O)C1CC1)c1cc(=O)[nH]c2ccccc12`?
GLD-1 RNA inh: -2; E coli Lon inh: -4

Results for COc1ccc(CNC(NC(=O)c2ccccc2)(C(F)(F)F)C(F)(F)F)cc1 ?
Bcl-xL primary: -1; MCL1 BIM primary: 0; MEX-5 binding: 1; GLD-1 RNA inh: 2; E coli Lon inh: 30*; eLon confirm: 3

What do the screens show for `Cc1ccc(S(=O)(=O)NC(=O)NCc2ccc(Cl)cc2)cc1`?
Bcl-xL primary: -2; MCL1 BIM primary: 3; MEX-5 binding: -1; GLD-1 RNA inh: -2; E coli Lon inh: 16*; eLon confirm: 6

How did CC(C)C[C@@H]1CN(CCCC[C@H]2CNC(=O)C(=O)N2CCC2CCCCC2)C(=O)C(=O)N1CC1CCCCC1 do in these assays?
E coli Lon inh: 3

Results for COc1ccc([C@H]2CC(=O)C[C@@H](CCn3cc(Cc4ccccc4)nn3)O2)cc1 ?
E coli Lon inh: 1

How did Cc1nnc(NC(=O)c2ccc3c(c2)NC(=O)CS3)s1 do in these assays?
Bcl-xL primary: -6; MCL1 BIM primary: -3; GLD-1 RNA inh: -4; E coli Lon inh: 25*; eLon confirm: -6

What do the screens show for `COc1ccccc1-c1cnc(C(O)c2ccc(C)cc2C)[nH]1` (stereo unspecified)?
E coli Lon inh: -3
